The record followed here is PubChem BioAssay (NCI).

Compounds without any hit were thinned out: in the full panel of roughly 83,000, 20% have a hit.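 Results are percent growth after 48 hours of single-concentration exposure. 100 means growth as in untreated cells, lower positive values show inhibition; negative values down to -100 show cell death.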 A number with no mark means an inactive call. Active and inactive are the calls of the source. How the source made its calls: active means growth percent below 10; inactive means the rest.

In this assay the test system is TK-10 renal. The assay is described as follows: NCI-60 one-dose screen, 48 h (100 = growth as untreated, 0 = no growth, -100 = all killed). The conditions noted are these: 10 µM unless noted.
With `CC(=O)OC[C@]12CC[C@@H]([C@@H](C)c3nnc(-c4ccncc4)o3)[C@@H]1[C@H]1CC[C@@H]3[C@@]4(C)CC[C@H](OC(C)=O)C(C)(C)[C@@H]4CC[C@@]3(C)[C@]1(C)CC2`, the growth is 94.7%.
In the case of `CCN(CC)c1ccc(/C=N/NC(=O)Cc2ccc(Nc3ccnc(C(F)(F)F)c3)cc2)c(O)c1`, the growth is 35.4%.
In the case of `Cc1cc2c(cc1C)N(C(=O)CCl)CC(=O)N2`, the growth is 44.5%.
Under `C#CC#CC#CC#CC#CC#CC#CC#CC[C@@H]1OC[C@@H](COC(=O)O[C@@H](C(=O)O[C@H]2C[C@@]3(O)[C@@H](OC(=O)c4ccccc4)[C@@H]4[C@]5(OC(C)=O)CO[C@@H]5C[C@H](O)[C@@]4(C)C(=O)[C@H](OC(C)=O)C(=C2C)C3(C)C)[C@@H](NC(=O)c2ccccc2)c2ccccc2)O1` stands 123%; under `CCN1C(=O)N(CC)C2C1NN=c1s/c(=C\c3cnc(C)n3C)c(=O)n12` (stereo not given), 51.5%.
Consider `C/C=C(\C)C(=O)N[C@H]1C(O)C[C@]2(C)C3CC[C@@]4(C)C(CC[C@@H]4C(C)N(C)C)C3CCC2C1O` (stereo not given in full), for which the growth was 109%.
As for `C#Cc1cccc(Nc2nc(C)nc3cc(NC(=O)CCl)ccc23)c1`, the growth is -93.9% (active).
On to `CSc1nn2c(-c3ccc4ccccc4c3)ccnc2c1C#N`, for which the growth was -2.29% (active).
`CCN(CC)CCCOc1ccc2ncnc(Nc3ccc(Oc4cccc(C(F)(F)F)c4)c(Cl)c3)c2c1`: the growth is 25.7%.
Under `O=C1/C(=C\c2ccccn2)c2ccccc2N1c1c(Cl)cccc1Cl` stands 52%; under `CCOC(=O)c1c(C)c2c(n1Cc1ccccc1)CSCC2=O`, 11.5% [100 µM]; under `O=C(CN1CCN(c2cc3c(cc2F)c(=O)c(C(=O)O)cn3C2CC2)CC1)N/N=C/c1ccco1`, 101%.
For `Clc1ccc(-c2cc(-c3ccccc3)nc(NCCNc3ccnc4cc(Cl)ccc34)n2)cc1`, the growth is 106%.
With `N#C/C(=C\C=C\c1ccc(-c2cc(Cl)ccc2Cl)o1)c1nc2ccccc2s1`, the growth is 118%.
As for `COc1cc(OC)c(C(=O)C(CN(C)C)CN(C)C)cc1OC`, the figure is -79.2% (active); as for `CCn1cc(CNc2ccc(C(=O)Nc3cc4cc(OC)c(OC)cc4c(C)n3)cc2)cn1`, 52.7%; as for `N#Cc1c(-c2ccccc2)nc(SCc2nnc(-c3ccc(Cl)cc3)o2)[nH]c1=O`, 90.6%.
As for `O=P(O)(O)OCC1OC(n2cnc3c(NCc4ccco4)ncnc32)C(O)C1O` (stereo not given), the growth is 60.9%.
As for `CCN(CC)CCCN1C(=O)c2c(c(C)c3c(oc4ccc(O)cc43)c2C)C1=O`, the growth was -27.4% (active).
Regarding `O=[N+]([O-])c1ccc(-c2cn3nc(-c4c[nH]c5ccccc45)sc3n2)cc1`, the growth was 102%.
`Cc1nc2ccccc2c(/C=C/c2ccccc2)c1C(=O)/C=C/c1ccccc1`: the growth was 31%.
As to `O=C1Nc2c(C(=O)O)cccc2/C1=N/c1n[nH]c(=S)s1`, the growth was 117%.
Turning to `CC(=O)Oc1ccc(OC(C)=O)c2ccccc12`, the growth was 103%.
As for `COC(=O)/C=C1/SC(=Nc2ccc([N+](=O)[O-])cc2)N(CCc2c[nH]c3ccc(O)cc23)C1=O`, the figure is 85.2%; as for `[2H]C([2H])([2H])Oc1ccc(F)cc1/C=C/C(=O)/C=C(/C=C/c1cc(F)ccc1OC([2H])([2H])[2H])OB(F)F`, 96.9%; as for `Nc1c(C(=O)Nc2cccc(Cl)c2)sc2nc3c(cc12)CCCC3`, 85.1%.
As for `NS(=O)(=O)c1ccc(C(=O)NN2C(=O)c3c(Br)c(Br)c(Br)c(Br)c3C2=O)cc1`, the growth was 112%.
With `Cc1c(Cl)cccc1C(=O)Nc1nc2c(s1)CN(C(=O)c1ccc(C(F)(F)F)cc1)CC2`, the growth is 64.5%.
Consider `CCCCCN(CCCCC)CC(O)c1cc(C)c2ccc3cc(C(C)C)ccc3c2c1` (stereo not given), for which the growth was 75.5%.
As for `CCC1S/C(=N\N=C(\C)c2cc3cc(Cl)ccc3o2)N(c2ccccc2)C1=O` (stereo not given), the figure is 88%; as for `CN1C(=O)/C(=C/c2ccc(C(=O)Nc3ncc(Cc4cccc(Cl)c4)s3)cc2)SC1=S`, 56%.
For `O=C(NCc1cccc(CNC(=O)Nc2nc3ccccc3[nH]2)c1)Nc1nc2ccccc2[nH]1`, the growth is -32.7% (active).
Consider `COc1ccc(Cn2cc3c(c2-c2ccccc2)CCc2cnoc2-3)cc1`, for which the growth was 91.9%.
Under `Cc1ccc(CNc2c3ccccc3nc3ccccc23)cc1` stands 35.8%.
Consider `FC(F)(F)c1ccc(Cn2cc(CSc3nc4ccccc4s3)nn2)cc1`, for which the growth is 97.6%.
`COc1cc(OC)c2sc(-c3ccc(-n4cncc4-c4cc(OC)c(OC)c(OC)c4)cc3)nc2c1`: the growth was 66.1%.
For `C#CCn1cnc2cnc(Nc3cccc(NC(=O)C=C)c3)nc21`, the growth is 79.9% [6.25 µM].
In the case of `CC(=O)/C(=C/c1ccc([N+](=O)[O-])cc1)C(=O)c1ccccc1`, the growth is 87.8%.
Regarding `CCOC(=O)/C=C1\S/C(=N\Nc2cc(=O)[nH]c3ccccc23)N(c2ccccc2)C1=O`, the growth is 117%.
As for `Cc1ccc(/C=C/C(=O)c2ccc(-n3cc(CN4CCN(c5cc6c(cc5F)c(=O)c(C(=O)O)cn6C5CC5)CC4)nn3)cc2)cc1`, the figure is 104%.
